Results from the supplement of paper PMC10849652.
Of roughly 7,900 targets only a part is listed; those with a hit were picked by preference. About 0.6% of all pairs of compound and target were hits. Unmarked numbers belong to inactive results.

Assays:
Assay in all cases: log2 fold change, soluble protein after heating vs DMSO (PISA); higher = thermal stabilisation; K562 cells, 10 uM, 30 min; active = over 0.2 and 3.5 SD of the protein, either way, in both replicates (recomputed)
IRAK-1-4 Inhibitor I = compound: C1COCCN1CCN2C3=CC=CC=C3N=C2NC(=O)C4=CC(=CC=C4)[N+](=O)[O-] [IRAK-1-4 Inhibitor I]
Method in brief: (§1)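 Thermal stability values are relative to control samples and come from duplicates. They are expressed as log2 fold changes. For measurement, K562 cells (2×10^6 cells/mL) received 10 μM compound for 30 min, and aliquots were heated for 3 min over 48°C-58°C, pooled, and extracted at 4°C in PBS with 0.5% NP-40. Soluble protein, the supernatant after 21,000xg for 90 min, was quantified by TMTpro 16plex LC-MS/MS with equalised channel sums.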

ibrutinib = compound: C=CC(=O)N1CCC[C@@H](n2nc(-c3ccc(Oc4ccccc4)cc3)c3c(N)ncnc32)C1 [ibrutinib]
Method in brief: as §1

[1] = compound: CC(=O)c1cnc2ccc(-c3cc(Cl)c(O)c(Cl)c3)nc2c1N[C@H]1CC[C@H](CN(C)C)CC1
Method in brief: as §1

ralimetinib = compound: CC(C)(C)Cn1c(N)nc2ccc(-c3[nH]c(C(C)(C)C)nc3-c3ccc(F)cc3)nc21 [ralimetinib]
Method in brief: as §1

[2] = compound: CC(C)(O)CC(=O)NCCn1ccc2ncnc(Nc3ccc(Oc4cccc(C(F)(F)F)c4)c(Cl)c3)c21
Method in brief: as §1

[3] = compound: CC(C)C1=C2N=C(C=C(N2N=C1)NCC3=CC=CC=C3)NCCCCCCN
Method in brief: as §1

[4] = compound: CC(C)C[C@@H](C=O)NC(=O)[C@H](CC(C)C)NC(=O)[C@H](CC(C)C)NC(=O)OCc1ccccc1
Method in brief: as §1

pinometostat = compound: CC(C)N(C[C@H]1O[C@@H](n2cnc3c(N)ncnc32)[C@H](O)[C@@H]1O)[C@H]1C[C@@H](CCc2nc3cc(C(C)(C)C)ccc3[nH]2)C1 [pinometostat]
Method in brief: as §1

[5] = compound: CC1=C(C(CC(=O)N1)C2=CC=C(C=C2)C(F)(F)F)C(=O)NC3=C(C=C4C(=C3)C=NN4)F
Method in brief: as §1

[6] = compound: CC1=C(C2=C(C=C1)C(=O)C3=CC=CC=C3N2CCCN)C
Method in brief: as §1

[7] = compound: CC1=C(C=C(C=C1)NC(=O)C2=CC(=CC=C2)C(C)(C)C#N)NC3=CC4=C(C=C3)N=CN(C4=O)C
Method in brief: as §1

[8] = compound: CC1=C(C=C(C=C1)NC(=O)C2=CC(=CC=C2)N(C)C)NC(=O)C3=CC=C(C=C3)O
Method in brief: as §1

[9] = compound: CC1=CC=C(C=C1)SC2=C3C=C(SC3=CN=C2)C(=O)N
Method in brief: as §1

[10] = compound: CC1=NC(=CC=C1)C2=C(N=C(N2)C(C)(C)C)C3=CC4=NC=CN=C4C=C3
Method in brief: as §1

Nexturastat A = compound: CCCCN(Cc1ccc(C(=O)NO)cc1)C(=O)Nc1ccccc1 [Nexturastat A]
Method in brief: as §1

vemurafenib = compound: CCCS(=O)(=O)Nc1ccc(F)c(C(=O)c2c[nH]c3ncc(-c4ccc(Cl)cc4)cc23)c1F [vemurafenib]
Method in brief: as §1

[11] = compound: CCCS(=O)(=O)Nc1ccc(F)c(C(=O)c2c[nH]c3ncc(Cl)cc23)c1F
Method in brief: as §1

[12] = compound: CCCc1cc(C)[nH]c(=O)c1CNC(=O)c1cc(-c2ccnc(N3CCN(C)CC3)c2)cc2c1cnn2C(C)C
Method in brief: as §1

givinostat = compound: CCN(CC)Cc1ccc2cc(COC(=O)Nc3ccc(C(=O)NO)cc3)ccc2c1 [givinostat]
Method in brief: as §1

barasertib = compound: CCN(CCCOc1ccc2c(Nc3cc(CC(=O)Nc4cccc(F)c4)[nH]n3)ncnc2c1)CCOP(=O)(O)O [barasertib]
Method in brief: as §1

UniProt P09211, sequence (P09211 whole entry, looked up): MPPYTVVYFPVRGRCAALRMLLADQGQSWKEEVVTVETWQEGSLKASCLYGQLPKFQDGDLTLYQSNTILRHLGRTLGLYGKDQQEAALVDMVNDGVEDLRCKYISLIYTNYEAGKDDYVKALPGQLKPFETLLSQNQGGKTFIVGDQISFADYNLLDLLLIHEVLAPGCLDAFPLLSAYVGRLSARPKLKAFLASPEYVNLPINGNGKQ
UniProt Q01628, sequence (Q01628 whole entry, looked up): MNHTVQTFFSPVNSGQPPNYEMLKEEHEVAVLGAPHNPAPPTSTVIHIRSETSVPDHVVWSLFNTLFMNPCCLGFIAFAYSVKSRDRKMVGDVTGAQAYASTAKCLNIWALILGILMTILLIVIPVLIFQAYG
UniProt Q86UX7, sequence (Q86UX7 whole entry, looked up): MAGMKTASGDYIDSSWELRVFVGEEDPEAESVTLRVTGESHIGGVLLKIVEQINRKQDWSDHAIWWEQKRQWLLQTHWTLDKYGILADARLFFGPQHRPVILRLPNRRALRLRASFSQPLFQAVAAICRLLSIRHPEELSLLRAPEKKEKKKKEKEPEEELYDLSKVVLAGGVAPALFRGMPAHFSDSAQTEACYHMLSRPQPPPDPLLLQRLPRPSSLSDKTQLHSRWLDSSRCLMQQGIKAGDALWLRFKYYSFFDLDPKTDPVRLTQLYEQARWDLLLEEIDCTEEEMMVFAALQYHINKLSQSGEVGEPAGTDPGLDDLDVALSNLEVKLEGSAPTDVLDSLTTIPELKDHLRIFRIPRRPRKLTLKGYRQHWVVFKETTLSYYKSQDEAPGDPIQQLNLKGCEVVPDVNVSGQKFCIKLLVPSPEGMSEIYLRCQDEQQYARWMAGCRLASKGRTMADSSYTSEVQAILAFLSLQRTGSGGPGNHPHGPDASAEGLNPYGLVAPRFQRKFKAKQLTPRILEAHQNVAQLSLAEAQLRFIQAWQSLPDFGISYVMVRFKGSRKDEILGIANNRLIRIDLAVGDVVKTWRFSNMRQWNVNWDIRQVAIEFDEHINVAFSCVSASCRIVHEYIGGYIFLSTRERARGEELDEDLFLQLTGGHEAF
UniProt P37268, sequence (P37268 whole entry, looked up): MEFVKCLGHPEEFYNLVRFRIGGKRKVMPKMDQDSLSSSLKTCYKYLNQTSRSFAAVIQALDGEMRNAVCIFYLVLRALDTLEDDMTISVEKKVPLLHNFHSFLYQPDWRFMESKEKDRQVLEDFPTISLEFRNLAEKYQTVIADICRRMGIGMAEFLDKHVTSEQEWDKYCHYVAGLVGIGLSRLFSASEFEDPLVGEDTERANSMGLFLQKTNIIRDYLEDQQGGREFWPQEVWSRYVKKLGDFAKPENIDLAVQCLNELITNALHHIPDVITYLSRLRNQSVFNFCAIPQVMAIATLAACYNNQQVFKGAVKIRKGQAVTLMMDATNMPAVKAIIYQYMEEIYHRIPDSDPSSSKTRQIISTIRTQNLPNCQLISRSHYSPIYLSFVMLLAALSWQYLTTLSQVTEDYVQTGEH
UniProt Q10471, sequence (Q10471 whole entry, looked up): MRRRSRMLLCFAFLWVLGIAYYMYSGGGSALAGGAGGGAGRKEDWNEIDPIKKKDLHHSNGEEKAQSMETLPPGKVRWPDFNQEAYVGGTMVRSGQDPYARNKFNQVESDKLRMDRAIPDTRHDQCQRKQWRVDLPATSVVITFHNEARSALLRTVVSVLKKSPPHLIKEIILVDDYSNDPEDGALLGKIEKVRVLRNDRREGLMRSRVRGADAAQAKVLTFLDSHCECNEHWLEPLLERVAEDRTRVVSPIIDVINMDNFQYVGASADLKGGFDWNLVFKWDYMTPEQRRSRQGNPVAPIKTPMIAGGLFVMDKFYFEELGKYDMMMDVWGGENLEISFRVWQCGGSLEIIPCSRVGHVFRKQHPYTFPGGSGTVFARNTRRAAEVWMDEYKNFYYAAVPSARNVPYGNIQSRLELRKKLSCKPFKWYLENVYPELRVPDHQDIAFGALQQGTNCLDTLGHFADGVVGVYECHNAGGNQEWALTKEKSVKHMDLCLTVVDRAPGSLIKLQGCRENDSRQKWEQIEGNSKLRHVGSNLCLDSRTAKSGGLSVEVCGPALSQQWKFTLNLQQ
UniProt P63218, sequence (P63218 whole entry, looked up): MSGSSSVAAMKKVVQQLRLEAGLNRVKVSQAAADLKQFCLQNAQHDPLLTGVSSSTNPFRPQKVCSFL
UniProt P40939, sequence (P40939 whole entry, looked up): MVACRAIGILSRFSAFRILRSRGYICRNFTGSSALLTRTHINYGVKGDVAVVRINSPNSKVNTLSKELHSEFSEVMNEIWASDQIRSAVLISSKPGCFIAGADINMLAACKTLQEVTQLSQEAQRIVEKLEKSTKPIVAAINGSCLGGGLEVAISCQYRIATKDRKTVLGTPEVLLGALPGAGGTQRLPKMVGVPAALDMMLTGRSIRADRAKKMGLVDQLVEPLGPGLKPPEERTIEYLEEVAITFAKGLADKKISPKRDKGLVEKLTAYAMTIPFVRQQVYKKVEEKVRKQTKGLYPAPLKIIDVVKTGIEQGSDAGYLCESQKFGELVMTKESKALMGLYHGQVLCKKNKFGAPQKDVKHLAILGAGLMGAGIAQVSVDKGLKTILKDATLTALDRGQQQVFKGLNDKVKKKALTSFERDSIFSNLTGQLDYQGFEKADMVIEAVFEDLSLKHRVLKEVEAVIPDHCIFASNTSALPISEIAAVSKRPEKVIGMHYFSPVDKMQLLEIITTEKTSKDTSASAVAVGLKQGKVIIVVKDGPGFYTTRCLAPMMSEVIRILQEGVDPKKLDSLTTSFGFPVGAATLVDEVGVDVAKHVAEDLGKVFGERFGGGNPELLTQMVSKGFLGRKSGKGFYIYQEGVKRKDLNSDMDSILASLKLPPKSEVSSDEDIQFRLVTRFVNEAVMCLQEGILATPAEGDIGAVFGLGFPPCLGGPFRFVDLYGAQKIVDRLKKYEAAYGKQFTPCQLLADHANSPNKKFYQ

Target	log2 fold change (IRAK-1-4 Inhibitor I)	log2 fold change (ibrutinib)	log2 fold change [1]	log2 fold change (ralimetinib)	log2 fold change [2]	log2 fold change [3]	log2 fold change [4]	log2 fold change (pinometostat)	log2 fold change [5]	log2 fold change [6]	log2 fold change [7]	log2 fold change [8]	log2 fold change [9]	log2 fold change [10]	log2 fold change (Nexturastat A)	log2 fold change (vemurafenib)	log2 fold change [11]	log2 fold change [12]	log2 fold change (givinostat)	log2 fold change (barasertib)
GSTP1 (UniProt P09211)	0.12	-0.038	-0.074	-0.021	-0.015	0.016	-0.023	-0.026	-0.004	0.03	0.006	-0.003	0.008	0.008	-0.108	0.022	-0.006	-0.1	-0.019	0.023
GALNT2 (UniProt Q10471)	0.009	-0.019	-0.006	0.014	0.027	-0.021	-0.02	-0.02	-0.028	0.007	-0.003	-0.035	0.016	0.038	-0.032	0	0.04	0.03	-0.005	0.011
HADHA (UniProt P40939)	-0.001	0.175	-0.358	0.058	-0.132	0.43	-0.116	-0.064	-0.125	0.054	0.307	-0.203	0	-0.022	-0.1	-0.017	-0.006	0.1	0.044	-0.013
FDFT1 (UniProt P37268)	0.001	0.007	-0.025	-0.028	-0.015	-0.083	0.077	-0.042	0.012	-0.06	-0.008	0.01	0.063	-0.034	0.01	0	0.092	0.1	-0.018	0.009
IFITM3 (UniProt Q01628)	-0.067	-0.02	-0.241	0.031	0.108	-0.082	0.008	-0.181	-0.207	0.163	-0.058	0.074	0.148	-0.059	-0.425 (active)	0.177	0.2	0.218	-0.036	0.051
IFI30 (UniProt P13284)	0.157	0.049	0.088	-0.05	0.063	0.087	-0.012	0.019	-0.008	-0.099	-0.043	0.043	0.018	-0.046	0.056	0.056	0.183	0.034	0.018	0.028
GNG5 (UniProt P63218)	-0.022	0.039	0.047	0.072	-0.084	0.109	-0.065	-0.072	-0.071	0.002	0.147	-0.17	-0.02	0.074	0.068	0.038	0.004	0.022	-0.063	-0.064
FERMT3 (UniProt Q86UX7)	-0.019	-0.036	-0.039	0.01	-0.048	-0.091	-0.022	-0.002	-0.009	0.003	0.019	-0.024	0.037	0.054	-0.013	0.036	0.083	0.03	0.048	0.019
